Laboratory results taken from PubChem BioAssay (NCI).
Compounds without any hit were thinned out: in the full panel of roughly 83,000, 20% have a hit.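 The test compound was applied at a single concentration to cells in 96-well plates for 48 hours, and percent growth was recorded.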 Unmarked numbers belong to inactive results. The source made the active and inactive calls. The calls were made as follows: active = growth percent below 10; inactive = the rest.

The compounds below were run on NCI-H226 lung (assay: NCI-60 one-dose screen, 48 h (100 = growth as untreated, 0 = no growth, -100 = all killed)). Details: 10 µM unless noted.

Row | SMILES | growth
1 | COc1cc(NCCCN=C(N)N)c2ncccc2c1 | 86.2%
2 | ClCCN(CCCl)c1nc(Cl)c(C2CC(c3ccccc3)=NN2c2cc(Cl)cc(Cl)c2)s1 (stereo not drawn) | 99.6%
3 | CCCCCCCC(=O)OCC(=O)[C@]1(O)Cc2c(O)c3c(c(O)c2[C@@H](OC2CC(N)C(O)C(C)O2)C1)C(=O)c1c(OC)cccc1C3=O (stereo partly drawn) | -65.9% (active)
4 | COC[C@@H]1C[C@@]2(C)[C@@H](CC[C@@H]3[C@@H]2CC[C@@]2(C)[C@H]3CC[C@]2(C)O)CC1=O | 106%
5 | C[C@]12CC[C@@H]3c4ccc(Oc5nc(N6CC6)nc(N6CC6)n5)cc4CC[C@H]3[C@@H]1CCC2=O | 48.7%
6 | O=C1OCC2=C1C(c1ccccc1)c1cc3c(cc1N2)OCO3 (stereo not drawn) | -9.94% (active)
7 | CCC1(C)CC(CCNCc2ccccc2O)(c2ccc(C)cc2)CCO1 (stereo not drawn) | 107%
8 | ClCCN(CCCl)Cc1ccc(Nc2ccnc3cc(Cl)ccc23)cc1 | 70.2%
9 | c1ccc(Nc2nc(-c3ccccc3)c[se]2)cc1 | 81.4%
10 | CCN(CC)CCOC(=O)C(OC(C)C)(c1ccccc1)c1ccccc1 | 100%
11 | CCCc1cc(O)c2c3c(c(=O)oc2c1)CN(C)CC3 | 38.9%
12 | ClCCN(CCCl)c1ccc(/C=N/Nc2ncnc3nc[nH]c23)cc1 | 79%
13 | CCC1(C(C)C)C(=O)NC(=S)NC1=O | 90.5%
14 | CC(C)(N)Cc1ccccc1 | 107%
15 | CC1(C)N=C(N)N=C(N)N1c1cccc(CCCCc2ccc(Cl)c(S(=O)(=O)F)c2)c1 | 57.1%
16 | COc1cc(C=C2c3ccccc3C(=O)c3ccccc32)ccc1OCCCCOc1cc2c(cc1OC)C(=O)N1CCCC1C=N2 (stereo not drawn) | -66.4% (active)
17 | C[CH2][Sn]([Cl])([Cl])[CH2]C.Oc1ccccc1C=NCCN=Cc1ccccc1O | 99.1%
18 | COc1ccc(O)c(CNC(=O)CN2CCCC2=O)c1 | 99.4%
19 | CCOC(=O)C(Cc1ccc(N(CCCl)CCCl)cc1)NC(=O)C(CC(C)C)NC(C)=O (stereo not drawn) | 50%

Row | SMILES | growth
20 | C[C@]12CC[C@H]3[C@@H](CC[C@]4(O)C[C@@H](O[C@@H]5O[C@H](CO)[C@@H](O[C@@H]6OC[C@@H](O)[C@H](O)[C@H]6O)[C@H](O)[C@H]5O)CC[C@]34C=O)[C@@]1(O)CC[C@@H]2C1=CC(=O)OC1 | -2.96% (active)
21 | Clc1ccc2nnnn2n1 | 66.6%
22 | CC1(C)N=C(N)N=C(N)N1c1ccc(CCCCc2ccc(Cl)c(S(=O)(=O)F)c2)c(Cl)c1 | 44.2%
23 | CC(=O)[O][Hg][c]1c(N)c(C)cc(C)c1F | 90.2%
24 | O=C(NCCN1CC1)C(=O)NCCN1CC1 | 87.4%
25 | [Au+].[N-]=C=O.c1ccc(CN2[CH-]N(Cc3ccccc3)C(c3ccccc3)=C2c2ccccc2)cc1 | 107%
26 | O=C(O)CNC(=O)C(Cl)(Cl)Cl | 94.1%
27 | N#C[Se]Cc1cc(-c2ccccc2)n(-c2ccc(S(N)(=O)=O)cc2)n1 | -29.1% (active)
28 | CCCCCC1(CCBr)C(=O)NC(=O)NC1=O | 104%
29 | O=C(O)C(O)C(O)C1[O][Sb]([c]2ccc([N+](=O)[O-])cc2)[O]C1CO (stereo not drawn) | 93.4%
30 | O=Cc1cn(Cc2ccc(Cl)cc2)c2ccccc12 | -26.9% (active)
31 | COc1cc(NC(C)CCCNC2CN3CCC2CC3)c2ncccc2c1 (stereo not drawn) | 87.4%
32 | Cc1ccc(C(=O)NCCCOc2ccc(N)cc2Cl)cc1S(=O)(=O)F | 89%
33 | CC(=O)OCC1O[C@@H]([S-])C(OC(C)=O)[C@H](OC(C)=O)[C@@H]1OC(C)=O.[Au+].c1ccc(CN2[CH-]N(Cc3ccccc3)C(c3ccccc3)=C2c2ccccc2)cc1 | 72.5%
34 | O=C(Nc1ccc(Cl)cc1)Nc1nccs1 | 69.9%
35 | Clc1ccc(COC(Cn2ccnc2)c2ccc(Cl)cc2Cl)cc1 (stereo not drawn) | 70.2%
36 | CC1CCCC(C[N+](C)(C)C)C1=O (stereo not drawn) | 95.4%
37 | CC(=O)/C=C/c1ccc2c(c1)OCO2 | 95.2%
38 | O=C(O)c1ccc([S-])cc1.[Au+].c1ccc(CN2[CH-]N(Cc3ccccc3)C(c3ccccc3)=C2c2ccccc2)cc1 | 3.42% (active)
